Test results from PubChem BioAssay (Tox21).
Several values for one entry are separate records, joined by “and”; a condition that tells them apart may be missing. Equal entries are not always repeated. Records with an inconclusive call do not appear. Activity calls are given as the source filed them. Unless noted, the call rests on the fitted dose curve; in most records, active means well fitted curve in the direction sought with a large enough effect in the repeat runs; inconclusive means weak or mixed curves; inactive means no such curve, though single readings can be large; an effect the other way counts as inactive or inconclusive.

What was measured:
[1] = A CellTox Green Cytotoxicity Assay to monitor cytotoxicity in HepG2 cells - 8 hour (AID 1224890); further: nearly all actives have a fitted effect of over 45% in size
Method in brief: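 Cytotoxicity was tracked as dead-cell DNA fluorescence in HepG2 cells treated with test compounds at 37 C; each time-point value comes from one kinetic series spanning 0, 8, 16, 24, 32 and 40 h.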

[2] = qHTS assay to identify small molecule antagonists of the estrogen receptor alpha (ER-alpha) signaling pathway using the BG1 cell line in the presence of 0.1 nM 17-beta-estradiol - cell viability counter screen (AID 1259241); further: nearly all actives have a fitted effect of over 40% in size
Method in brief: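 Following 5 days in phenol red-free medium with charcoal-stripped serum, VM7Luc4E2 cells received test compounds alongside 0.1 nM 17beta-estradiol (final) at 37C for 22 hr. Live cells were then quantified via protease-substrate fluorescence.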

[3] = qHTS assay to identify small molecule antagonists of the androgen receptor (AR) signaling pathway using the MDA cell line in the presence of 0.5 nM R1881 - cell viability counter screen (AID 1259242); further: nearly all actives have a fitted effect of over 45% in size
Method in brief: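 Cells seeded at 3,000/well and allowed 5 hr at 37C, 0% CO2 before compound transfer and R1881 (0.5 nM final) addition; 16 hr later, live-cell protease fluorescence indicated cytotoxicity.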

[4] = target: Androgen receptor (Homo sapiens) (UniProt P10275); assay: qHTS assay to identify small molecule antagonists of the androgen receptor (AR) signaling pathway using the MDA cell line in the presence of 0.5 nM R1881 (AID 1259243); further: nearly all actives have a fitted effect of over 50% in size
Method in brief: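 Luminescence from an AR/GR-responsive MMTV-luciferase construct in MDA-kb2 breast carcinoma cells, read 30 min after ONE-Glo, following 16 hr co-treatment with compounds and 0.5 nM R1881.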

[5] = qHTS assay to identify small molecule HDAC inhibitors (AID 1259364); further: potency means the concentration at half of the fitted maximal effect;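 further: wild-type HCT-116 cells with endogenous class I/II HDAC activity; nearly all actives have a fitted effect of over 45% in size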
Method in brief: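 HCT-116 wt cells, 1,500/well, overnight attach. Compounds (DMSO) 2 h, 37 °C. HDAC-Glo I/II, 30 min RT. Luminescence.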

[6] = qHTS assay to identify small molecule HDAC inhibitors - cell viability counter screen (AID 1259365); further: series mostly up to about 92 µM; nearly all actives have a fitted effect of over 50% in size
Method in brief: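 HCT-116 wild-type, overnight attachment; 2hr drug exposure, 37C; CellTiter-Glo luminescent ATP readout after 30min RT.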

[7] = qHTS assay to identify small molecule agonists of the sonic hedgehog signaling (Shh) pathway - cell viability counter screen (AID 1259366); further: nearly all actives have a fitted effect of over 50% in size
Method in brief: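 Compounds in DMSO were pin-transferred onto 3T3 Gli1-Luc cells that had settled 4hr; plates then stood 24hr at 37C and 5% CO2. One hour before the end, CellTiter-Fluor was added and fluorescence recorded.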

[8] = qHTS assay to identify small molecule antagonists of the sonic hedgehog signaling (Shh) pathway - cell viability counter screen (AID 1259367); further: nearly all actives have a fitted effect of over 55% in size
Method in brief: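 Cytotoxicity was assessed in parallel with Shh reporter activity by measuring live-cell protease fluorescence (CellTiter-Fluor) in NIH/3T3 cells stably carrying Gli1-Luc, treated with compound under conditioned medium stimulation for 23 hr plus 1 hr reagent incubation.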

[9] = qHTS assay to identify small molecule agonists of the sonic hedgehog signaling (Shh) pathway (AID 1259368; calls by dose curve;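 further: NIH/3T3-derived 3T3Gli1-Luc cells carrying a stable Gli1-driven firefly luciferase reporter; series mostly up to about 92 µM; nearly all actives have a fitted effect of over 15% in size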)
Method in brief: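 Following a 24 hr incubation with DMSO-dissolved compounds at 37 C, 5% CO2, Gli1-Luc NIH/3T3-derived cells received luciferase reagent for 30 min at room temperature prior to luminescence measurement.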

[10] = qHTS assay to identify small molecule antagonists of the sonic hedgehog signaling (Shh) pathway (AID 1259369; calls by dose curve; further: nearly all actives have a fitted effect of over 45% in size)
Method in brief: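 Read-out is luminescence from a firefly luciferase gene controlled by the Gli1 response element, in 3T3Gli1-Luc cells pre-incubated 4hr then exposed to compounds and conditioned medium for 24hr.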

[11] = target: Estrogen receptor beta (Homo sapiens) (UniProt Q92731); assay: qHTS assay to identify small molecule agonists of the estrogen receptor beta (ER-beta) signaling pathway (AID 1259377; active means well fitted activation curve with a large enough effect in the signal ratio in the repeat runs, not every such curve was filed as active; the % refers to the signal ratio)
Method in brief: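 qHTS in ER-beta-UAS-bla HEK293T cells: 6 hr settling, then 16 hr compound at 37C, then LiveBLAzer substrate 2 h at RT before fluorescence reading.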

[12] = target: Estrogen receptor beta (Homo sapiens) (UniProt Q92731); assay: qHTS assay to identify small molecule antagonists of the estrogen receptor beta (ER-beta) signaling pathway (AID 1259378; active means well fitted inhibition curve with a large enough effect in the signal ratio in the repeat runs, not every such curve was filed as active; the % refers to the signal ratio)
Method in brief: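 ER-beta-UAS-bla HEK293T (GripTite) cells in 2% charcoal-stripped FBS medium were preincubated 6 hr at 37C, dosed with compound, then stimulated with 1 nM E2 (final) for 16 hr; beta-lactamase reporter read by B/G FRET fluorescence after 2 hr substrate loading.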

[13] = qHTS assay to identify small molecule agonists of the androgen receptor (AR) signaling pathway in the presence of an antagonist - cell viability counter screen (AID 1259379);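 further: MDA-kb2 human breast cancer cells carrying an MMTV luciferase reporter; series mostly up to about 92 µM; nearly all actives have a fitted effect of over 25% in size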
Method in brief: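 Each compound was tested at 15 concentrations on MDA-kb2 cells in the presence of 3.0uM nilutamide. Viability was measured by CellTiter-Fluor fluorescence after a 16 hr incubation at 37C in a CO2-free atmosphere.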

[14] = qHTS assay to identify small molecule agonists of the estrogen receptor beta (ER-beta) signaling pathway - cell viability counter screen (AID 1259380); further: nearly all actives have a fitted effect of over 30% in size; further: potency means the concentration at half of the fitted maximal effect
Method in brief: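 Compounds dissolved in DMSO were pin-transferred onto ER-beta-UAS-bla HEK293T cells that had settled 6 hr, and exposure ran 16 hr at 37C. Following the reporter read, CellTiter-Glo luminescence after 30 min at room temperature indicated cytotoxicity.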

[15] = qHTS assay to identify small molecule antagonists of the estrogen receptor beta (ER-beta) signaling pathway - cell viability counter screen (AID 1259382); further: series mostly up to about 92 µM; nearly all actives have a fitted effect of over 55% in size
Method in brief: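 CellTiter-Glo ATP luminescence measured after the LiveBLAzer read in the same wells; ER-beta-UAS-bla HEK293T cells, 16 hr compound treatment with 1nM 17-beta-estradiol agonist at 37C, 5% CO2.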

[16] = qHTS assay to identify small molecule phospholipidosis (PLD) inducers (AID 1259344; active means well fitted curve in the direction sought with a large enough effect; an effect the other way counts as inactive or inconclusive)
Method in brief: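 Cells (HepG2, 900 per well) attach for 4 h, receive LipidTOX Red and compound together, incubate 24 h at 37 C, are fixed 30 min with paraformaldehyde/Hoechst, then imaged at one site per well.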

[17] = target: Androgen receptor (Homo sapiens) (UniProt P10275); assay: qHTS assay to identify small molecule agonists of the androgen receptor (AR) signaling pathway in the presence of an antagonist (AID 1259381; calls by dose curve; further: nearly all actives have a fitted effect of over 15% in size)
Method in brief: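 Plated MDA-kb2 cells (3,000/well) were pre-incubated 5hr, given nilutamide (3.0uM final) or buffer, then dosed with compounds in DMSO at 15 concentrations. Luciferase activity was quantified by luminescence after 16hr at 37C.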

[18] = qHTS assay to identify small molecule agonists or antagonists of the thyroid stimulating hormone receptor (TSHR) signaling pathway - wild type cell line counter screen (AID 1259384; calls by dose curve)
Method in brief: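 Wild-type HEK293 cells were plated 18 h at 37 C/5% CO2, pin-dosed with compound plus Ro20-1724 medium, held 30 min at room temperature, then given cAMP-d2 and anti-cAMP-cryptate; fluorescence was read after 1 h. Fifteen concentrations, triplicate.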

[19] = target: Estrogen receptor (Homo sapiens) (UniProt P03372); assay: qHTS assay to identify small molecule antagonists of the estrogen receptor alpha (ER-alpha) signaling pathway using the BG1 cell line in the presence of 0.1 nM 17-beta-estradiol (AID 1259244); further: nearly all actives have a fitted effect of over 50% in size
Method in brief: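 Luciferase signal from VM7Luc4E2 ERE-reporter cells, co-dosed with test compound and 0.1 nM final 17beta-estradiol for 22 h, read with ONE-Glo.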

[20] = target: Estrogen receptor (Homo sapiens) (UniProt P03372); assay: qHTS assay to identify small molecule agonists of the estrogen receptor alpha (ER-alpha) signaling pathway in the presence of an antagonist (AID 1259383; calls by dose curve; further: top concentration of the series differs between compounds; nearly all actives have a fitted effect of over 15% in size)
Method in brief: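 Luminescent ERE-luciferase reporter, VM7Luc4E2 cells (endogenous ER-alpha); 10.0nM ICI-182,780 final; 15-point compound titration; 22hr at 37C; ONE-Glo, 30min RT.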
On the % scale 0 is the no-effect control and ±100 the full control effect.

Chain of Estrogen receptor beta (Homo sapiens) (Q92731 whole entry, looked up): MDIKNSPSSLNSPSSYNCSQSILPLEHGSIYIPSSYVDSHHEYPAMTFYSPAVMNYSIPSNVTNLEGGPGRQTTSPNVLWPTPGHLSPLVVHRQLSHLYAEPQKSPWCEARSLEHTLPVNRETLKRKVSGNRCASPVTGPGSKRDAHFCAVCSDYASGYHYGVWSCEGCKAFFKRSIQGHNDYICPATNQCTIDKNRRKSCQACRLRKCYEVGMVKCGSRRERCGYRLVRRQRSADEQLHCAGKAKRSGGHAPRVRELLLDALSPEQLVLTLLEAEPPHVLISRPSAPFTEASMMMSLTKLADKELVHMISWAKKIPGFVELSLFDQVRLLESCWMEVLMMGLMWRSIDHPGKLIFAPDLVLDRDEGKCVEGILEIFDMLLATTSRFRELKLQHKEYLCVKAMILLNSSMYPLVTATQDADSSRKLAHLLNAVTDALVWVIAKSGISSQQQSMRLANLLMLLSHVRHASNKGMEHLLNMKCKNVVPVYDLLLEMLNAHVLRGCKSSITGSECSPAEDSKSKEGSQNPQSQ
Chain of Estrogen receptor (Homo sapiens) (P03372 whole entry, looked up): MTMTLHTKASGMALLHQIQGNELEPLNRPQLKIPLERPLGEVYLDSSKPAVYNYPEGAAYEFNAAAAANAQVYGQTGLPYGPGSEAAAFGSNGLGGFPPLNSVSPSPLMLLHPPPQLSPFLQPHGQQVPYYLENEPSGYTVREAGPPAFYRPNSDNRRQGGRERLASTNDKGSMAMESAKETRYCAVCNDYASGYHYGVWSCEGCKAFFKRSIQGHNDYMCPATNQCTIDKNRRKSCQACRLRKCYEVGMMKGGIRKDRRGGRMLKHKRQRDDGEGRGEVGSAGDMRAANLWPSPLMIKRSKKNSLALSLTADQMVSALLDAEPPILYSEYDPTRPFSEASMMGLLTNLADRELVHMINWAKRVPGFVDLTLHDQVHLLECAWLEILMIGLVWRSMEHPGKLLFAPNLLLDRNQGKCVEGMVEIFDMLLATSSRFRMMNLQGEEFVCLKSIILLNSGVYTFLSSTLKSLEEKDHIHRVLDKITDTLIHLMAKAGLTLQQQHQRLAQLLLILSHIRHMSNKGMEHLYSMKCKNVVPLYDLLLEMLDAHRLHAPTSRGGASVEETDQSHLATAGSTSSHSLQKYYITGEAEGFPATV
Chain of Androgen receptor (Homo sapiens) (P10275 whole entry, looked up): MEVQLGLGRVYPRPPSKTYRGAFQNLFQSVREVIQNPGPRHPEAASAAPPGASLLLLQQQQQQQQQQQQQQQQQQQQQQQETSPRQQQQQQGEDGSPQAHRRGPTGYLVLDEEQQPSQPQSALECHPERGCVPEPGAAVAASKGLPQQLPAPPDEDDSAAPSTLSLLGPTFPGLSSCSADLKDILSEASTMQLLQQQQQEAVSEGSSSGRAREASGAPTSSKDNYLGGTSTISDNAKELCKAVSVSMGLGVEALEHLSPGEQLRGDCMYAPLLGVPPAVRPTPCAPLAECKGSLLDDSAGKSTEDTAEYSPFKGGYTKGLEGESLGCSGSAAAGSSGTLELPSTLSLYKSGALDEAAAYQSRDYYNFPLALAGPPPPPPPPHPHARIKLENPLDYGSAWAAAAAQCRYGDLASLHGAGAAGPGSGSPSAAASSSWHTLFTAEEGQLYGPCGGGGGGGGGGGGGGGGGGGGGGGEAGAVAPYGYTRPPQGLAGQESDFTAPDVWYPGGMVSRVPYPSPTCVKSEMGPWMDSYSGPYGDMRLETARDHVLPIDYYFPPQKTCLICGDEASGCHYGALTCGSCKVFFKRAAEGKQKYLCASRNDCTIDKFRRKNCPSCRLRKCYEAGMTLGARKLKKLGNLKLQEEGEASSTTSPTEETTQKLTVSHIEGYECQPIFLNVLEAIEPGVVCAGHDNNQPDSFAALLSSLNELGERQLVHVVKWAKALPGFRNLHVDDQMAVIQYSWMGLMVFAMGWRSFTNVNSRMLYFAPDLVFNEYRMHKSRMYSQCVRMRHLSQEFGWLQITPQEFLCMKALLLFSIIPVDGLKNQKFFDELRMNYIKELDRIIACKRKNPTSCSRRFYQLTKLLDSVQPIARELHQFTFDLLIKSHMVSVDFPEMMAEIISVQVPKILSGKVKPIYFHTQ

O=C(O)/C=C/c1ccc(/C=C/C(=O)O)cc1
inactive: Potency [1] | outcome [2] | outcome [3] | Potency [4] | outcome [6] | Potency [7] | outcome [8] | Potency [9] | Potency [10] | outcome [11] | Potency [12] | Potency [13] | Potency [14] | Potency [15]
active: Potency [5] 1340 nM

NS(=O)(=O)c1cc2c(cc1C(F)(F)F)NC(Cc1ccccc1)NS2(=O)=O (stereo unspecified)
inactive: Potency [1] | outcome [2] | outcome [3] | Potency [4] | Potency [16] | Potency [5] | outcome [6] | Potency [7] | outcome [8] | Potency [9] | Potency [10] | outcome [11] | Potency [12] | Potency [13] | Potency [14] | Potency [17] | Potency [15] | outcome [18]

CC(C)c1ccc2oc3nc(N)c(C(=O)O)cc3c(=O)c2c1
inactive: Potency [1] | outcome [2] | outcome [3] | Potency [4] | outcome [19] | Potency [16] | outcome [6] | Potency [7] | outcome [8] | Potency [9] | Potency [10] | Potency [13] | Potency [20]
active: Potency [5] 266 nM | Potency [14] 23700 nM

CCCCCCCCN(C)CCCCCCCC
inactive: Potency [1] | outcome [2] | outcome [3] | Potency [4] | outcome [19] | Potency [5] | outcome [6] | Potency [7] | outcome [8] | Potency [9] | Potency [10] | Potency [13] | Potency [14] | Potency [17] | Potency [15] | Potency [20]

C#CC(O)C(CC)CCCC (stereo unspecified)
inactive: Potency [1] | outcome [2] | outcome [3] | Potency [4] | Potency [5] | outcome [6] | Potency [7] | outcome [8] | Potency [9] | outcome [11] | Potency [12] | Potency [13] | Potency [14] | Potency [17] | Potency [15]

Nc1nc(F)nc2c1ncn2[C@@H]1O[C@H](CO)[C@@H](O)[C@@H]1O
inactive: Potency [1] | outcome [2] | outcome [3] | outcome [19] | Potency [16] | Potency [5] | outcome [6] | Potency [7] | outcome [8] | Potency [9] | Potency [10] | outcome [11] | Potency [12] | Potency [13] | Potency [14] | Potency [15]

Cc1nccn1CC1CCc2c(c3ccccc3n2C)C1=O (stereo unspecified)
inactive: Potency [1] | outcome [2] | outcome [3] | outcome [19] | PLD induction [16] -0.746% [at 7.66 µM] and -2.67% [at 3.15 µM] | Potency [5] | outcome [6] | Potency [7] | outcome [8] | Potency [9] | Potency [10] | outcome [11] | Potency [12] | Potency [13] | Potency [14] | Potency [15] | Potency [20] | outcome [18]

CCOC(=O)Nc1ccc2c(c1)N(C(=O)CCN1CCOCC1)c1ccccc1S2
inactive: Potency [1] | outcome [2] | outcome [3] | Potency [4] | outcome [19] | Potency [16] | Potency [5] | outcome [6] | outcome [8] | Potency [9] | outcome [11] | Potency [12] | Potency [13] | Potency [14] | Potency [17] | Potency [15] | Potency [20] | outcome [18]
